NR0B1 inh: DAX1 (NR0B1) inhibitors, primary screen, cell-based, HEK293, Gal4-DAX1, luciferase luminescence | Nuclear receptor subfamily 0 group B member 1 (Homo sapiens), P51843 | HEK293 Gal4-DAX1 luciferase reporter | inhibition, % at 6.75 µM | 340,000 compounds, 0.99% hits;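 active = inhibition above the mean over all tested compounds plus 3 SD, cut at about 4.2% in these data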;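 also: inhibition shows as a rise in luminescence from relieved DAX1 repression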
Target sequence (P51843 207-470 limits assumed): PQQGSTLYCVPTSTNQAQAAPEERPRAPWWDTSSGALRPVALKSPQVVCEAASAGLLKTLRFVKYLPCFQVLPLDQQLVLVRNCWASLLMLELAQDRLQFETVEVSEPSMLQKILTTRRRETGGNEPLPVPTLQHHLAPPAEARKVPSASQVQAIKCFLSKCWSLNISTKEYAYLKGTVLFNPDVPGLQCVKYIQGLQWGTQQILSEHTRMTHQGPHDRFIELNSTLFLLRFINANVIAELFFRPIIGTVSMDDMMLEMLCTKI
AHR activator: AHR activators, primary screen, cell-based, luminescence, luciferase reporter, human. 320,000 compounds, 2.5% hits. AID 2796, 2010. AHR-responsive luciferase reporter cells. activation, % at 5 µM. Aryl hydrocarbon receptor (Homo sapiens), P35869; in the data active = activation above about 47%
HSP90 refold inh: HSP90 inhibitors, primary screen, cell lysate, luminescence. AID 1789, 2009. Heat shock protein HSP 90 (rabbit reticulocyte lysate; luciferase refolding). inhibition, % at 5.6 µM. 290,000 compounds, 0.91% hits. Rabbit reticulocyte lysate, luciferase refolding luminescence, 3 h;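 active = inhibition above the screen-wide mean plus 3 SD, computed separately per campaign, cut at about 16% in these data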;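 also: inhibitors lower the luminescence because luciferase stays unfolded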
GAA850 FXN act: FXN promoter activators, primary screen, cell-based, luciferase luminescence, HEK293 lucGAA850; HEK293 lucGAA850 FXN promoter luciferase reporter, 24 h; percent of 10 µM SAHA response; activation, % at 6 µM; 360,000 compounds, 0.56% hits; AID 540364, 2011;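 active = activation above the average of all compounds screened plus 3 SD, cutoff fixed separately per campaign, cut at about 7.5% in these data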
HSF1 inh: HSF1 inhibitors in luciferase reporter cells, primary screen, cell-based, NIH3T3, luminescence; NIH3T3-HGL HSE-luciferase, MG132-induced, luminescence 8 h; stronger effect = lower value; activity change, negative = inhibition, % at 7.5 µM (by protocol); 300,000 compounds, 0.77% hits; AID 2098, 2009;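 active = more than half of replicate wells show activity change below -50%, luminescence cut by over half; inconclusive = some wells, but at most half, below -50%; inactive = no replicate well below -50%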;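 also: luciferase reports HSF-1 transcriptional activity via heat shock element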
HSF1 activator: HSF-1 activators, primary screen, NIH3T3-HGL cells, MG132 stress, luminescence, single point | 300,000 compounds, 1.7% hits | NIH3T3-HGL HSF-1 luciferase reporter, 8 h; 100% = twice DMSO control signal | activation, % at 9 µM | AID 504408, 2011;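 active = mean replicate activation of at least 50% with a set share of replicates each reaching 50%; inconclusive = only one of those two conditions met; inactive = mean below 50% and too few replicates reaching it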
Of the large screens only hits and unclear results are named; the others gave an inactive call. The list is not random: actives were taken first. Their share in the collection is about 5.9%.

COc1ccc(Nc2ncnc3c2oc2ccccc23)cc1	HSF1 activator 55.9
N#Cc1nc(COc2cccc(Cl)c2)oc1NCc1ccco1	AHR activator 63
c1ccc(-n2ncc3c(N4CCN(CCOc5cccc6ccccc56)CC4)ncnc32)cc1	AHR activator 49.1
C/C(=N\Nc1ccc(Cl)cc1)c1ccccn1	AHR activator 68
O=C(Nc1ccccc1Cl)NN1CCCCCC1	none (no result: AHR activator, HSP90 refold inh, HSF1 inh, HSF1 activator)
Nc1nc(Nc2ccccc2F)sc1C(=O)c1ccccc1	none
O=C1c2ccccc2NC(c2cccc(F)c2)N1Cc1ccco1 (stereo not given)	none
O=C(NCc1ccccc1)C1Cc2ccccc2CN1C(=O)c1ccco1 (stereo not given)	none
O=C1C(C=NCCCn2ccnc2)=C(O)c2ccccc21	AHR activator 48
O=C(CNC(=O)c1ccco1)Nc1cccc(Cl)c1	none
CN(C)S(=O)(=O)n1cc(/C=C(\NC(=O)c2ccccc2F)C(=O)NCCCn2ccnc2)c2ccccc21	none (no result: AHR activator)
COc1ccc(/C=C2\Oc3cc(OC(=O)N4CCOCC4)ccc3C2=O)cc1	none
Cn1cc(NC(=O)OCc2ccc(Cl)cc2)c(C(F)(F)F)n1	HSF1 activator 56
CN1CCc2c(sc(NC(=O)CS(=O)(=O)c3ccc(F)cc3)c2C(N)=O)C1	none (no result: HSP90 refold inh)
COc1ccccc1CC(=O)NCC(c1ccco1)N1CCCCC1 (stereo not given)	NR0B1 inh 4.6
OCc1cn(-c2ccccc2)nc1-c1cc2ccccc2o1	NR0B1 inh 4.7, HSF1 activator 63
Oc1ccccc1N1CCN(c2ncnc3scc(-c4ccc(F)cc4)c23)CC1	HSF1 inh -83
C/C(=N\Nc1nnc2c3ccccc3n(C)c2n1)c1ccc(C)o1	AHR activator 88
COc1ccc(CCN=C(NS(=O)(=O)c2ccccc2)c2ccccc2)cc1OC	HSF1 activator 58.8
COc1ccc(-c2nnc(SCC(=O)N3CCOCC3)o2)cc1OC	none
Cc1ccc(S(=O)(=O)NN=C2CCCc3ccccc32)cc1	none (no result: AHR activator, HSP90 refold inh, HSF1 inh, HSF1 activator)
COc1cc(C(c2c(C)[nH][nH]c2=O)c2c(C)[nH][nH]c2=O)ccc1OCc1ccc([N+](=O)[O-])cc1	HSF1 activator 205
CC(C)OP(=O)(c1ccc(N(C)C)cc1)C(O)c1ccccc1 (stereo not given)	none
CC1(C(=O)N2CCCCC2)CCN1C(=O)C1(c2ccccc2)CC1 (stereo not given)	none (no result: NR0B1 inh, AHR activator, HSP90 refold inh, HSF1 inh, HSF1 activator)
COc1ccc(C(=O)Nc2nccs2)cc1[N+](=O)[O-]	none (no result: HSF1 inh, HSF1 activator)
COc1ccc(NC2CCCN(C(=O)c3oc(C)cc3C)C2)cc1OC (stereo not given)	none
Cn1c(=O)c2nc(-c3ccccc3)c(-c3ccccc3)nc2n(C)c1=O	NR0B1 inh 4.5 (no result: HSP90 refold inh)
COc1ccc2nc(NC(=O)Nc3ccccc3OC)sc2c1	none
COc1cccc(NC(=O)C2CCCN2C(=O)Nc2ccccc2)c1 (stereo not given)	none
Cc1cccc(C)c1OCC(=O)N/N=C/C=C/c1ccco1	HSF1 activator 81
CC1=C(C(=O)OCC2CCCO2)C(c2coc3ccc(Cl)cc3c2=O)C2=C(CCCC2=O)N1 (stereo not given)	NR0B1 inh 8.9
CCCc1c(C(=O)N/N=C(\C)c2cccnc2)nnn1-c1nonc1N	none (no result: AHR activator, HSP90 refold inh, HSF1 inh, HSF1 activator)
CCCCSC1=C(C#N)C(c2ccccc2C)CC(=O)N1 (stereo not given)	HSF1 inh -58.9
Cc1ccc(CNC(=O)Cn2ccc3ccccc3c2=O)o1	HSF1 activator 64.3
COc1cccc(/C=N/NC(=O)C(=O)N/N=C/c2cccc(OC)c2OC)c1OC	none
Cc1ccc(C)c(S(=O)(=O)N2CCCC2CNC(=O)C(=O)NCCc2ccco2)c1 (stereo not given)	none (no result: HSP90 refold inh)
COc1ccc(Cl)cc1C(=O)Nc1ccncc1	none
Cc1ccc(S(=O)(=O)N(C)CC(=O)NCC(c2ccco2)N(C)C)cc1 (stereo not given)	none (no result: HSP90 refold inh, HSF1 inh, HSF1 activator)
CCOc1ccccc1/C=C/c1onc(C)c1S(=O)(=O)N1CCC(C(=O)NC(C)(C)C)CC1	HSF1 inh -83
CC(C)C(=O)N1CCC(n2nccc2NC(=O)CCOc2ccccc2)CC1	HSF1 activator 54.3 (no result: AHR activator)
O=C(N/N=C1\C2CN3CCN(C2)CC1(c1ccccc1)C3)c1ccc(F)cc1	none
CCc1cccc(NC(=O)c2sc3nc4n(c(=O)c3c2C)CCC4)c1	HSF1 activator 55
O=C(NNC(=O)c1ccccc1Br)c1ccc(Cl)cc1	none
COCCOC(=O)C1=C(C)NC2=C(C(=O)CC(c3cccs3)C2)C1c1ccsc1 (stereo not given)	AHR activator 50.3
O=C(Nc1ccc2ccccc2c1)c1onc2c1CCCC2	none
Cc1ccc(C(=O)N(CC(C)C)c2nc3ccccc3s2)o1	AHR activator 72
CCOC(=O)N(C)c1c(CC)nc2c(OCCOc3ccccc3)cccn12	none (no result: NR0B1 inh, AHR activator, HSP90 refold inh, HSF1 inh, HSF1 activator)
CCN1CCN(S(=O)(=O)c2c(C)cc(C)cc2C)CC1	none
CC(Oc1ccc2ccc(=O)oc2c1)C(=O)N1CCOCC1 (stereo not given)	none (no result: HSP90 refold inh)
Cc1cc(C)c2c(c1)/C(=C/C(=O)c1ccc(Br)s1)C(=O)N2	none
CCOc1ccc(-c2c(C(=O)N/N=C(\C)c3ccncc3)nnn2-c2nonc2N)cc1	none
Cc1nc(C)c(-c2ccc(SCC(=O)Nc3cccc(Cl)c3)nn2)s1	none
COc1cccc(NC(=O)CCSc2nnc3scc(-c4ccccc4)n23)c1	HSF1 inh -73
CCOCCCNC(=O)/C(C#N)=C/c1ccc(-c2ccc(S(=O)(=O)N3CCOCC3)cc2)o1	none
O=C(COC(=O)c1c(Cl)cccc1Cl)NCC1CCCO1 (stereo not given)	none
CCN(CC)CCNC(=O)C1CCC(=O)N(c2ccc(OC)cc2)C1c1ccc(F)cc1 (stereo not given)	none (no result: HSF1 inh, HSF1 activator)
O=C(CSc1nnc(-c2cccs2)o1)N1CCc2ccccc21	none
O=C1CCC(c2ccccc2)(C2CCN(Cc3ccccc3)CC2)C(=O)N1 (stereo not given)	none (no result: HSP90 refold inh)
O=C(Nc1cccc(O)c1)c1c(O)c2ccccc2[nH]c1=O	NR0B1 inh 5.0
O=C(C#Cc1ccccc1)Nc1ccccc1F	HSF1 activator 106
CC(C)(C)c1ccc(C(=O)N/C(=C\c2cccc([N+](=O)[O-])c2)C(=O)Nc2cccc(C(=O)O)c2)cc1	AHR activator 67
CCN(CC)CCCNC(=O)c1cc2c(=O)n(C)c3ccccc3c2n1C	NR0B1 inh 7.5
O=C1Cc2ccccc2C(=O)N1CCc1ccccc1	NR0B1 inh 4.7, AHR activator 72.6

Compound activity as filed in PubChem.
